The source of these data is PubChem BioAssay AID652054 (National Center for Advancing Translational Sciences (NCATS), 2013).

Each structure is given as a SMILES string. In all, about 360,000 compounds went through this assay and about 9,100 (2.5%) were called active. Roughly 4% stayed inconclusive and do not appear here. The sample as a whole holds a higher share of actives than the screen did. Unmarked numbers belong to inactive results. No stated cut-off is given here; in the data, active means max response below about -50%; inconclusive means no clear call, values can overlap the other calls; inactive means above that.
On the % scale 0 is the no-effect control and ±100 the full control effect.

D(3) dopamine receptor (Homo sapiens), sequence (P35462 whole entry, looked up): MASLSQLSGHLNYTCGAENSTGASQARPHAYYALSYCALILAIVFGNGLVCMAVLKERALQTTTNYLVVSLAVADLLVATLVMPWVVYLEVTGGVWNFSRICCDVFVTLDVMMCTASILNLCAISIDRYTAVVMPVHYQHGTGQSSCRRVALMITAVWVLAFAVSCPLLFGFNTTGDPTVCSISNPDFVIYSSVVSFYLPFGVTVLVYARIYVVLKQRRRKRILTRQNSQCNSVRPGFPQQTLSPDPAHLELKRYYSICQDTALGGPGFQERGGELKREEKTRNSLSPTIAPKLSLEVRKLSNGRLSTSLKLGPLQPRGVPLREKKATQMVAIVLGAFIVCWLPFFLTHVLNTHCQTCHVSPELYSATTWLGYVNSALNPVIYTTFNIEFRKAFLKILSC

The assay deals with D(3) dopamine receptor (Homo sapiens) (UniProt P35462). The assay is described as follows: qHTS of D3 Dopamine Receptor Antagonist: qHTS. To be noted: D3R cells, DiscoveRx beta-arrestin luminescence, antagonist mode; active compounds read low. The text has this:
D3 DARs represent a very important target for the treatment of several neuropsychiatric disorders. Indeed, one of the most promising therapeutic applications for the D3 DAR is in the area of addiction and related disorders. […] These findings have been observed with a number of addictive substances including cocaine, amphetamine, nicotine, and alcohol. […] Antagonism of the D3 DAR may also be therapeutic in the treatment of schizophrenia or psychosis. […] Since the D3 DAR is expressed in areas of the CNS associated with the control of mood and emotion, it has been hypothesized that selective antagonism of the D3 DAR may be effective in treating psychosis without inducing the motor side effects typically seen with D2 DAR antagonists.
This part of the project aims to discover novel antagonist.
NIH Chemical Genomics Center [NCGC]
NIH Molecular Libraries Probe Centers Network [MLPCN]
Assay Submitter (PI): David Sibley, NINDS
Freshly passaged cells are plated in 1536 well white, solid bottom plates at a density of 1500 cells/well in 3microl of complete media. After an overnight incubation at 37 degrees C in 5% CO2, cells are loaded with 23nl of test compound from the compound library (as well as dopamine controls) using a 1536 pintool and incubated at 37 degrees C for 90 minutes. Two microliters of DiscoveRx reagent is then added to all cells, and they are incubated for an additional 30 - 60 minutes at room temperature. Following incubation, luminescence is measured on a ViewLux CCD-based luminometer reader using a 20 sec exposure time.
On to `CN(C)CCCn1c(=O)n(Cc2ccccc2)c(=O)c2c3c(sc21)CCCCC3`, for which the max response, negative = inhibition is -52.1% (active). Turning to `O=Cc1cn(CCOc2ccc(F)cc2)c2ccccc12`, the max response, negative = inhibition is 25%. To `Oc1ccc(Br)cc1/C=N/Nc1ccccn1` belongs -57.7% (active); to `COc1ccccc1Cc1c(-c2ccc(Cl)cc2)nc2c3ccccc3ccn12`, 7.3%. For `Cc1ccc(Cl)c(OCC(=O)N2CCc3ccccc3C2)c1`, the max response, negative = inhibition is 1.13%.

With `COc1cc(C=NC2CCCCC2)ccc1O`, the max response, negative = inhibition is 22%. In the case of `Cc1cccc(OCC(=O)Nc2ccc(NC(=O)c3ccco3)c(C)c2)c1`, the max response, negative = inhibition is -6.83%.

As to `CCCNC(=O)C1(C)CCN(C(=O)c2cc(F)ccc2C)C1` (stereo not drawn), the max response, negative = inhibition is -11.8%. To `CCCCNC(=O)C[C@@H]1C[C@@]2(C(=O)OC)CC(C)(C)CC=C2N(Cc2ccco2)C1=O` belongs 22.3%; to `O=C(N/N=C/c1cc(Br)c(O)c([N+](=O)[O-])c1)C(O)(c1ccccc1)c1ccccc1`, -10.9%; to `COc1cnc(-c2ccccn2)nc1Oc1ccc(C(C)(C)C)cc1`, -52.8% (active).

Take `OCCNc1nc(Nc2ccc(Cl)c(Cl)c2)nc2ccccc12`: the max response, negative = inhibition is -28.2%. `COc1ccccc1-c1cc(NC(C)=O)c2ncc(-c3ccc(F)cc3)n2c1`: the max response, negative = inhibition is 0%. To `CCOC(=O)C1=CC[C@@H](c2ccccc2)N(S(=O)(=O)c2ccc(C)cc2)[C@H]1c1cccc(OC)c1` belongs 11.2%; to `O=[N+]([O-])c1c(NCCO)cc(Sc2nc3ccccc3s2)c2nonc12`, -81.4% (active).

For `COc1cccc(-c2cnc(C(O)c3ccccc3OC)[nH]2)c1` (stereo not drawn), the max response, negative = inhibition was 0%. Consider `O=C(c1cc(C2CCCCN2S(=O)(=O)c2ccccc2)on1)N1CCOCC1` (stereo not drawn), for which the max response, negative = inhibition is 44.2%. As for `O=C(CCl)Nc1ccc(Sc2ccc(NC(=O)CCl)cc2)cc1`, the max response, negative = inhibition was -60.1% (active). Consider `FC(F)(F)c1ccccc1Cc1c(-c2ccccc2)nc2c3ccccc3ccn12`, for which the max response, negative = inhibition was -14.4%. As for `COc1ccc(Cl)cc1-c1cc(C(=O)Nc2cc(OC)c(OC)c(OC)c2)[nH]n1`, the figure is 106%; as for `O=C(/C=C/Sc1ncn[nH]1)c1ccc(Cl)cc1`, -50.9% (active).

With `O=C(C=CC(=O)Nc1ccc(F)cc1F)Nc1ccc(F)cc1F`, the max response, negative = inhibition was 4.55%. `CCOc1ccccc1OCCCNCc1ccccc1`: the max response, negative = inhibition was -58.9% (active). To `Cc1cccn2c(=O)c3cc(C(=O)NC4CCCCC4)sc3nc12` belongs -12.3%; to `CC(C)[C@H](NC(=O)OCc1ccccc1)C(=O)OCc1ccccc1`, -14.6%; to `COC(=O)C1=C(C)NC2=C(C(=O)c3ccccc32)C1c1ccc(-c2ccc(C(=O)O)cc2)o1` (stereo not drawn), -75.7% (active). As for `COc1ccc(-n2cc(CNC3CCOCC3)c(-c3cccc(F)c3)n2)cc1`, the figure is -0.354%; as for `CN(C)C(=O)c1cccn(Cc2cccc(C(F)(F)F)c2)c1=O`, 22.1%. As for `COCCNc1nc(Nc2ccccc2Cl)c2sc(-c3ccccc3)cc2n1`, the figure is 14.1%.

As for `COc1ccc(-c2ccc(CN3C(C(C)C)C(=O)N(Cc4cn(CC5CCCCC5)nn4)CCS3(=O)=O)cc2)cn1` (stereo not drawn), the max response, negative = inhibition was 14.3%. In the case of `CCN1CCN(C(=O)c2cc3cc4ccc(OC)cc4nc3s2)CC1`, the max response, negative = inhibition is -89.5% (active). For `Cc1cc(-n2nc(C)cc2C)n2ncc(-c3ccccc3)c2n1`, the max response, negative = inhibition is 17.7%. As for `CN(Cc1nc2ccccc2s1)C(=O)c1ccc(F)cc1`, the max response, negative = inhibition is -18.6%.

With `O=C(NN=Cc1ccccc1)c1ccccc1`, the max response, negative = inhibition is -25.4%. To `CC(C)C[C@H]1CNC(=O)C(=O)N1C[C@@H]1CCCN1C[C@H](Cc1ccccc1)N1C[C@H](CC(C)C)N(CC2CCCCCC2)C(=O)C1=O` belongs -0.867%. To `Cc1cccc(CN2CCN(C3CN(Cc4cn(Cc5ccccc5F)nn4)S(=O)(=O)C3)CC2)c1` (stereo not drawn) belongs 6.92%; to `Cn1cnnc1Sc1ccc(S(C)(=O)=O)cc1[N+](=O)[O-]`, -78.8% (active). To `COc1ccc(C(=O)N2CCCCC2c2cc(C(=O)Nc3ccc(F)c(Cl)c3)no2)cc1` (stereo not drawn) belongs -6.17%.

Regarding `CCCCN(CC)CCCNC(=O)CS(=O)(=O)Cc1nc(-c2cccc(OC)c2)oc1C`, the max response, negative = inhibition is -50.9% (active). As for `COc1cccc(CNc2nc3cc(-c4csc5ccccc45)sc3c(=O)n2C)c1`, the figure is 6.45%; as for `C#Cc1ccc(NC(=O)C2(C)CCN2C(=O)Cc2ccc(-c3ccccc3)cc2)cc1` (stereo not drawn), 4.18%; as for `CC(=O)Nc1cccc(-c2cc3nc(NCc4cccnc4)n(C)c(=O)c3s2)c1`, 17.6%. As for `COc1cccc(-c2nc(CS(=O)(=O)CC(=O)NCCc3ccc(OC)c(OC)c3)c(C)o2)c1`, the figure is 1.08%; as for `CCCc1nc2c3ccccc3ccn2c1Cc1ccccc1C(F)(F)F`, -26.6%.

Consider `CC1(C(=O)NS(=O)(=O)c2ccccc2)CCN1C(=O)C1CCCCC1` (stereo not drawn), for which the max response, negative = inhibition was -29.5%.

For `COc1ccccc1CN1CCN(C(c2ccccc2)c2ccccc2)CC1`, the max response, negative = inhibition is -95.1% (active). Consider `O=S(=O)(c1ccccc1)c1nc(-c2ccccc2)oc1NCCCN1CCOCC1`, for which the max response, negative = inhibition is -64.3% (active).

As for `Cc1ccc([N+](=O)[O-])cc1S(=O)(=O)N1CCCN(C)CC1`, the max response, negative = inhibition was -7.78%. As for `COc1ccc(CNC(=O)c2c(C)cc(=O)oc2C)cc1OC`, the max response, negative = inhibition was 2.8%.

In the case of `COC(=O)c1ccc2nc(-c3ccc(C)cc3)c(Cc3ccc(OC)cc3C)n2c1`, the max response, negative = inhibition is 0.363%. To `COc1ccccc1C(=O)NC(CCSC)C(=O)N1CCN(C/C=C/c2ccccc2)CC1` (stereo not drawn) belongs -14%. Turning to `CCOC(=O)C1C(C)C(C(C)(C)C)N(S(=O)(=O)c2ccc(C)cc2)C1c1ccccc1` (stereo not drawn), the max response, negative = inhibition is 15.8%. To `COC(=O)[C@@]12C[C@@H](CC(=O)N3CCCCC3)C(=O)N(Cc3ccc4c(c3)OCO4)C1=CCC(C)(C)C2` belongs -15.1%. Turning to `CCN1C(=O)[C@H]2[C@@H](c3ccc(C(F)(F)F)cc3)N[C@]3(CCCN(Cc4ccc(Br)cc4)C3=O)[C@H]2C1=O`, the max response, negative = inhibition is 2.39%. To `CC1(C(=O)NS(=O)(=O)c2ccccc2)CCN1C(=O)C/C=C/c1ccccc1` (stereo not drawn) belongs -9.32%.

On to `COC(=O)Cn1c2ccc(C)cc2c2nc(C)sc21`, for which the max response, negative = inhibition was -14.2%.

On to `N#Cc1ccc(C(C(=O)NCc2ccccc2)n2c(=O)c(-c3ccco3)nc3ccccc32)cc1` (stereo not drawn), for which the max response, negative = inhibition was -4.27%. In the case of `CCOc1ccc(CCN2C(=O)C(=O)N([C@@H](CC(C)C)CN3CCC[C@H]3CN3C(=O)C(=O)NC[C@@H]3Cc3ccccc3)C[C@@H]2CC(C)C)cc1`, the max response, negative = inhibition was 2.39%. Turning to `Cc1ccccc1OS(=O)(=O)c1cccc([N+](=O)[O-])c1`, the max response, negative = inhibition was -14.2%.

Take `CCCC(=O)N1CCC1(C)C(=O)NCc1ccc(SC)cc1` (stereo not drawn): the max response, negative = inhibition is -2.93%. To `O=C(C(c1ccccc1)c1ccccc1)N1CCN(CC(O)COc2ccccc2)CC1` (stereo not drawn) belongs -23.3%; to `CN(CC#CCC(c1ccccc1)c1ccccc1)C(C)(C)C`, -61.6% (active); to `COC(=O)C(Cc1c[nH]c2ccccc12)NC(=O)CCNC(=O)c1ccco1` (stereo not drawn), 40%. To `COc1ccc([C@H]2CC(=O)C=C(/C=C/c3ccc(Cl)cc3)C2)cc1` belongs -56.6% (active); to `CCOc1ccccc1OCC(=O)Nc1ccccc1C(=O)NC1CC1`, 2%; to `COc1ccc(-c2cc(NC=O)c3ncc(-c4cccc(C(=O)N(C)C)c4)n3c2)c(OC)c1`, -2.96%.

On to `O=C(CCCNS(=O)(=O)c1cccc2nsnc12)NCCN1CCN(c2ccccc2F)CC1`, for which the max response, negative = inhibition is -84.7% (active). As for `COc1ccccc1CNC(=O)CCCNS(=O)(=O)c1cccc2nsnc12`, the figure is -0.0929%; as for `CCOC(=O)c1cc(-c2sc(NC(=O)c3ccccc3)nc2C)n(-c2ccc(Br)cc2)n1`, 24%; as for `Cc1cc(=O)oc(C)c1C(=O)NCc1ccc(F)cc1`, -14.8%. To `NC(=O)NC(CC(=O)NNC(=O)c1ccccn1)c1ccc(Cl)cc1` (stereo not drawn) belongs -12.6%; to `COc1ccc(NS(=O)(=O)c2ccc(Oc3c(C#N)cccc3C#N)cc2)cc1`, 0.938%; to `Cc1ccc(CN(C)C[C@@H]2OCc3cnnn3CCCC(=O)N([C@@H](C)CO)C[C@H]2C)cc1`, -25.2%. For `Cc1ccc(CCC(=O)Nc2ncc(Cc3cc(Cl)ccc3Cl)s2)o1`, the max response, negative = inhibition was -12.7%.

`COc1ccc(NC(=O)c2sccc2SCC#N)cc1`: the max response, negative = inhibition is -82.3% (active). As for `CSc1ncccc1C(=O)N1CCCC(Nc2ccc(F)c(F)c2)C1` (stereo not drawn), the figure is 1.51%; as for `CC(=O)c1cccc(-c2cnc3c(NC=O)cc(-c4ccc(N5CCN(C)CC5)cc4)cn23)c1`, 13.5%; as for `CCOc1ccc(CCN2C(=S)N([C@@H](CC(C)C)CN3CCC[C@@H]3CN3C(=S)NC[C@@H]3Cc3ccc(O)cc3)C[C@@H]2CC(C)C)cc1`, 21.8%.

As to `CC1(C(=O)NS(=O)(=O)c2cccc(OC(F)F)c2)CCN1C(=O)C1CC1` (stereo not drawn), the max response, negative = inhibition was -9.73%.

For the compound `Nc1nc2ncccn2c1-c1ccccc1`, the max response, negative = inhibition is -1.52%. As for `COc1ccc(-c2cc3c(c4c2ccn4C)C2CCC3C2)cn1` (stereo not drawn), the figure is 12.4%; as for `O=S1(=O)CCN(Cc2ccccc2)CC1`, -8.1%. Regarding `Cc1ccc(N2C(=O)CC(NCc3ccc4c(c3)OCO4)C2=O)cc1Cl` (stereo not drawn), the max response, negative = inhibition was -53.6% (active). As for `CC(C)n1ncc2c(C(=O)N3CCN(Cc4cccs4)CC3)cc(C3CC3)nc21`, the figure is -22.9%; as for `CCOC(=O)N1CCN(C(=O)C[C@@H]2C[C@@]3(C(=O)OC)CC(C)(C)CC=C3N(Cc3ccco3)C2=O)CC1`, -6.32%. On to `O=C(CSc1nnc2scc(-c3ccc(F)cc3)n12)NCc1ccco1`, for which the max response, negative = inhibition is 5.75%. For `C#Cc1cc(N2CCN(C(=O)c3ccoc3)CC2)n2nc(-c3cccc(Cl)c3)cc2n1`, the max response, negative = inhibition is 44.3%. For `CC(Nc1nc(N2CCN(CCO)CC2)nc2ccccc12)c1ccccc1` (stereo not drawn), the max response, negative = inhibition was 0%.
